Active and inactive are the calls of the source. Rule for the calls: active = hit-call score of the fitted dose curve at least 0.9, where 1 is the maximum; inactive = score below 0.9.
The compounds below were run on CD40, CD40 (gene 958) (assay: BSK_SAg_CD40: BioMAP Diversity Plus: SAg Assay for CD40 Biomarker Activity (AID 2283088)). Conditions: primary human HUVEC with PBMC; actives raise or lower the signal.
Description: BSK_SAg is a cell-based, multiplexed-readout assay that uses umbilical vein endothelium and peripheral blood mononuclear cells, a human vascular primary cell co-culture, with measurements taken at 24 hours after chemical dosing in a 96-well plate.BSK_SAg_CD40 is one of 10 assay component(s) measured or calculated from the BSK_SAg assay. It is designed to make measurements of enzyme-linked immunosorbent assay, a form of binding reporter, as detected with fluorescence intensity signals by Enzyme-linked immunosorbent assay technology.Data from the assay component BSK_SAg_CD40 was analyzed into 1 assay endpoint. This assay endpoint, BSK_SAg_CD40, was analyzed with bidirectional fitting relative to DMSO as the negative control and baseline of activity. Using a type of binding reporter, gain or loss-of-signal activity can be used to understand changes in the signaling as they relate to the gene CD40. Furthermore, this assay endpoint can be referred to as a primary readout, because this assay has produced multiple assay endpoints where this one serves a signaling function. To generalize the intended target to other relatable targets, this assay endpoint is annotated to the cytokine intended target family, where the subfamily is inflammatory factor.
The levels of cell surface (or secreted, indicated by the prefix "s") biomarker endpoints were measured by ELISA. Overt cytotoxicity to cells in confluent adherent cultures (all systems other than the BT system) was assessed by measuring total protein levels using sulforhodamine B (SRB) staining in parallel cultures at the time of biomarker measurements, indicated as SRB endpoints. For proliferation assays for adherent cell types, individual cell types are cultured at sub-confluence and relative cell numbers quantified by SRB staining at time points optimized for each system (48 h: 3C and CASM3C systems; 72 h: BT and HDF3CGF systems; 96 h: SAg system). SRB was performed by staining cells with 0.1% SRB after fixation with 10% TCA and reading wells at 560 nm.Viability and proliferation of PBMC (T cells) was quantified by Alamar Blue reduction for the SAg and BT systems. For PBMC viability (referred to as PBMC Cytotoxicity within the assay endpoint names), cells were plated (75,000/well in a 96-well plate) and then chemical samples added for 1 h before addition of activators, SEB and TSST-1 (20 ng/mL final concentration each). Cells were incubated for 90 h. Then, Alamar Blue (20 uL/well) (Invitrogen, Cat DAL1100) was added for 6 h, and the plates were read with a fluorescence microplate reader at 546/580 nm (excitation/emission). For PBMC proliferation, cells were plated and activated as above but incubated for only 16 h prior to addition of Alamar Blue. Plates were read after 6 h.

Row | SMILES | outcome | AC50
1 | CCCCCCCC=O | inactive | –
2 | Cc1oc(-c2ccccc2)nc1CCOc1cccc2c1ccn2CCC(=O)O | inactive | –
3 | COc1ccc2c(c1)c(CC(=O)O)c(C)n2C(=O)c1ccc(Cl)cc1 | inactive | –
4 | NC(=O)Cn1c(=O)cc(CCN2CCN(c3nccc4sccc34)CC2)c2ccc(F)cc21 | inactive | –
5 | CC(CO)OC(C)CO (stereo not given) (tested in a mixture with another compound) | inactive | –
6 | Cc1ccc(C)c(C)c1 | inactive | –
7 | O=c1[nH]cc(F)c(=O)[nH]1 | inactive | –
8 | Oc1ccc2c(c1)OC[C@@H](N1CCC(O)(c3ccc(F)cc3)CC1)[C@H]2O | inactive | –
9 | Cc1cc(NC(=O)C(=O)O)cc(C)c1Oc1ccc(O)c2c1CCC2 | inactive | –
10 | CCCCCCOCCO | inactive | –
11 | Cc1ccc(Cl)cc1 | inactive | –
12 | CCOC(=O)CCC(=O)OCC | inactive | –
13 | O=[N+]([O-])C(CO)(CO)CO | inactive | –
14 | CC(C)c1ccc(C(=O)N=C(N)N)cc1S(C)(=O)=O | inactive | –
15 | CC1(C)NC(=O)NC1=O | inactive | –
16 | Cc1ccccc1Cl | inactive | –
17 | Cc1ccc2ncccc2c1 | inactive | –
18 | COc1ccc(C)cc1N | inactive | –
19 | COc1cc(S(=O)(=O)O)c(C)cc1N=Nc1c(O)ccc2cc(S(=O)(=O)O)ccc12 | inactive | –
20 | Oc1ccc2ccccc2c1N=Nc1ccccc1 | inactive | –

Row | SMILES | outcome | AC50
21 | CNC(=O)[C@H]1O[C@@H](n2cnc3c(NCc4cc(Cl)ccc4OCc4cc(C)no4)ncnc32)[C@H](O)[C@@H]1N | inactive | –
22 | Cc1ccc(N(C)C)cc1 | inactive | –
23 | Cc1nc(C)nc(N2C[C@@H](C)N(c3ccnc([C@@H](C)O)n3)[C@@H](C)C2)n1 | inactive | –
24 | COc1cc(C=O)ccc1O | inactive | –
25 | CCCCCC(=O)O | inactive | –
26 | O=C(O)Cc1ccccc1Nc1c(Cl)cccc1Cl | inactive | –
27 | CCCCCCCCCCCC(=O)OC | inactive | –
28 | CC=Cc1ccc(O)c(OC)c1 | inactive | –
29 | CN1CCN(Cc2cc(-c3ccc4[nH]c(=O)oc4c3)co2)[C@@H](c2ccc(F)cc2)C1 | – | 26.8 µM (active)
30 | COc1ccc(S(=O)(=O)N2C(=O)[C@@](c3ccccc3OC)(N3C[C@H](O)C[C@H]3C(=O)N(C)C)c3cc(Cl)ccc32)c(OC)c1 | – | 20 µM (active)
31 | Nc1ccccc1N | inactive | –
32 | CCCc1cc(=O)[nH]c(=S)[nH]1 | inactive | –
33 | COc1cc(-c2nc(NC(=O)c3cc4cc(C)cc(C)c4n3CC(=O)O)sc2CCC2CCCCC2)c(OC)cc1Cl | – | 3.21 µM (active)
34 | C[C@]12C=CC(=O)C=C1CC[C@@H]1[C@@H]2C(=O)C[C@@]2(C)[C@H]1CC[C@]2(O)C(=O)CO | inactive | –
35 | CC(=O)Oc1ccccc1C(=O)O | inactive | –
36 | CCCCCCCCCCO | inactive | –
37 | Nc1ccc2c(c1)C(=O)c1ccccc1C2=O | inactive | –
38 | Cc1cc(=O)[nH]c(=S)[nH]1 | inactive | –
39 | CCCCc1ccc2c(n1)[C@@H](c1ccc(OC)cc1C[C@H](C)C(=O)O)[C@H](C(=O)O)[C@H]2c1ccc2c(c1)OCO2 | inactive | –
40 | NCCO | inactive | –

From PubChem BioAssay (EPA / NIEHS)
